Test results as given in PubChem BioAssay.
Several values for one entry are separate records, joined by “and”; a condition that tells them apart may be missing. Equal entries are not always repeated. Activity calls are given as the source filed them.

Assays:
[1] = test system: Plasmodium falciparum Sir2 (PF13_0152, Sir2A); test: pfSir2 binders on small-molecule microarrays, primary screen, biochemical, small-molecule microarray, 635 nm fluorescence (AID 1098); conditions: small-molecule microarray binding, fluorescence 635 nm; higher = more signal;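 note: score merges spot fluorescence intensity with its signal-to-noise ratio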
[2] = small-molecule microarray binders of probe aDKK1, primary screen, biochemical, biotinylated probe, 635/667 nm fluorescence (AID 1099); conditions: higher = more signal;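 note: score merges 667nm spot fluorescence with signal to noise across triplicate slides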
[3] = small-molecule microarray binders of probe aCHRDL2, primary screen, biochemical, biotinylated probe, 635/667 nm fluorescence (AID 1100); conditions: higher = more signal
[4] = splicing luciferase reporter signal modulators, primary screen, spliceosome inhibition project, cell-based, HEK293, splice +/- reporter (AID 1101); conditions: luminescence, 24 h, higher = more signal, called active from +8 up or from −8 down;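 note: HEK293 cells carrying a splicing-competent luciferase reporter gene; test concentration not given here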
[5] = target: Fibroblast growth factor 10 (Homo sapiens) (UniProt O15520); test: FGF10 binders on small-molecule microarrays, primary screen, biochemical, small-molecule microarray, 635 nm fluorescence (AID 1102); conditions: FGF10 binding, fluorescence 635 nm, higher = more signal
Fibroblast growth factor 10 (Homo sapiens), sequence (O15520 whole entry, looked up): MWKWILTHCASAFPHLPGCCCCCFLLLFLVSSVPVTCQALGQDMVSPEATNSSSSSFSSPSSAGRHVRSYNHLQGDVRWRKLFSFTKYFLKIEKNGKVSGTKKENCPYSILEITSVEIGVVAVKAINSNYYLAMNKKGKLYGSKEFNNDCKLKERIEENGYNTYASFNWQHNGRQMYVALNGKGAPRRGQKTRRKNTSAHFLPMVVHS

[6] = test system: glycogen synthase kinase-3 (GSK3A per assay name; protocol says GSK3B); test: GSK3 binders on small-molecule microarrays, primary screen, biochemical, small-molecule microarray, 635 nm fluorescence, GSK3A (AID 1103); conditions: small-molecule microarray binding, fluorescence 635 nm; higher = more signal; note: the record names both GSK3A and GSK3B
[7] = target: Epidermal growth factor receptor (Homo sapiens) (UniProt P00533); test: EGFR binders on small-molecule microarrays, primary screen, biochemical, small-molecule microarray, 635 nm fluorescence (AID 1104); conditions: EGFR binding, higher = more signal;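 note: score merges 667 nm emission intensity with spot signal to noise over triplicate slides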
Epidermal growth factor receptor (Homo sapiens), sequence (P00533 whole entry, looked up): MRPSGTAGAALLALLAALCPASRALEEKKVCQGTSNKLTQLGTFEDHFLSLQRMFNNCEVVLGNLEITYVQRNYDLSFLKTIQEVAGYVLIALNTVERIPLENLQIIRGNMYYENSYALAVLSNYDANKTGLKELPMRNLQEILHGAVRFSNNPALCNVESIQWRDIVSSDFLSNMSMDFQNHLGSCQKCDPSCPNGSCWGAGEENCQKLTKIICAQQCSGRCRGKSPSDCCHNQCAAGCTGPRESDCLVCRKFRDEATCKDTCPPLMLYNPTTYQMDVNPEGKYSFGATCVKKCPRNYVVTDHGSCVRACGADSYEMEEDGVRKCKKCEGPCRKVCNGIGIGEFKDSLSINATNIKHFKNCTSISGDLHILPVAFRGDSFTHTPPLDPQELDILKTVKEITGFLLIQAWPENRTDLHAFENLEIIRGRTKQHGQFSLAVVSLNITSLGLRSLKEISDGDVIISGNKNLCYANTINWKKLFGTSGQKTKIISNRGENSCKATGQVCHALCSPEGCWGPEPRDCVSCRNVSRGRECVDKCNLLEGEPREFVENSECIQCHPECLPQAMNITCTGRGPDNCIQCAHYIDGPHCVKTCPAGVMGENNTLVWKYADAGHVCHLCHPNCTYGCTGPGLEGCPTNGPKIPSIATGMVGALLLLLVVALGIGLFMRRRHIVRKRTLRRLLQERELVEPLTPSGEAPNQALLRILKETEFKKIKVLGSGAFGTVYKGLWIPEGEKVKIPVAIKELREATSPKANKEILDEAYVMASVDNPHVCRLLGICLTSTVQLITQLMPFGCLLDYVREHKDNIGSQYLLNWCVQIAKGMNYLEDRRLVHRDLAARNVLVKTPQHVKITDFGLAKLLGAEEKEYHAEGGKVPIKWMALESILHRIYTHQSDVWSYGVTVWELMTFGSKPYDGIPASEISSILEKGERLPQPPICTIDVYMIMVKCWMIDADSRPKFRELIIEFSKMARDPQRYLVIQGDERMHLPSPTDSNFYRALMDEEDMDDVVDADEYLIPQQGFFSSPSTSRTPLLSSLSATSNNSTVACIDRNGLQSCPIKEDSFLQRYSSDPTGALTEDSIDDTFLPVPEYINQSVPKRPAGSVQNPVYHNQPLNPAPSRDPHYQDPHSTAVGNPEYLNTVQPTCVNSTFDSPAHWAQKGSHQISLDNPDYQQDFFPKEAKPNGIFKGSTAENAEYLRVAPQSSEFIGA

[8] = target: Follistatin-related protein 3 (Homo sapiens) (UniProt O95633); test: FSTL3 binders on small-molecule microarrays, primary screen, biochemical, small-molecule microarray, 635 nm fluorescence (AID 1105); conditions: FSTL3 binding, higher = more signal;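 note: score merges emission near 667 nm and signal to noise per printed spot across three slides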
Follistatin-related protein 3 (Homo sapiens), sequence (O95633 whole entry, looked up): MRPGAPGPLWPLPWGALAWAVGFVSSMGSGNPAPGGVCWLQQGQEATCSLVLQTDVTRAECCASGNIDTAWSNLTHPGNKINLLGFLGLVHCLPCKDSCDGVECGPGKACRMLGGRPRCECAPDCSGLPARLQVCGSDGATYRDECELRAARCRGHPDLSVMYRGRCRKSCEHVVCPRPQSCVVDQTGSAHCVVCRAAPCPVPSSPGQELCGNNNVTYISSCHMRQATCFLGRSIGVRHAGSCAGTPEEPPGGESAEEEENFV

[9] = target: Dickkopf-related protein 1 (Homo sapiens) (UniProt O94907); test: DKK1 binders on small-molecule microarrays, primary screen, biochemical, small-molecule microarray, 635 nm fluorescence scan (AID 1106); conditions: DKK1 binding, higher = more signal;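 note: score merges emission near 667 nm with signal to noise over three replicate slides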
Dickkopf-related protein 1 (Homo sapiens), sequence (O94907 whole entry, looked up): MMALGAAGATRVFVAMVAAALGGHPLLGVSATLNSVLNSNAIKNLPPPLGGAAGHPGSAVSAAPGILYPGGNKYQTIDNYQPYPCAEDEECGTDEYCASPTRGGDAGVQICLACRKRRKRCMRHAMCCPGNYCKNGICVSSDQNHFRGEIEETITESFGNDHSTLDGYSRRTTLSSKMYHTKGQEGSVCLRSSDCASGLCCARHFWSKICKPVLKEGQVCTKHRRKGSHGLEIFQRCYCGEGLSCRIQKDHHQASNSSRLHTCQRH

[10] = test system: Inhibin beta A chain (activin A); test: INHBA (activin A) binders on microarrays, primary screen, biochemical, small-molecule microarray, 635 nm fluorescence scan (AID 1107); conditions: small-molecule microarray binding, higher = more signal;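 note: mouse activin A protein probed at 4.33 µg/mL on printed slides; score merges bound-protein fluorescence near 667 nm with spot signal-to-noise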
[11] = test system: Human papillomavirus type 1a protein E7 (residues 44-93); test: HPV1a E7 fragment binders on microarrays, primary screen, biochemical, small-molecule microarray, residues 44-93, 635 nm fluorescence (AID 1108); conditions: small-molecule microarray binding, fluorescence 635 nm; higher = more signal;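 note: E7 fragment applied at 1 µg/mL in TBST for 1 h at 4 C; score combines spot fluorescence with its signal to noise ratio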
[12] = modulators of HCV replicon luciferase signal, primary screen, HCV replication inhibitor project, Huh7 cells, luciferase reporter (AID 1109); conditions: 48 h, higher = more signal;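 note: huh7 hepatoma cells harbouring a luciferase neomycin HCV replicon reporter; luciferase luminescence as measure of HCV replicon replication; test concentration not given here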
[13] = target: Left-right determination factor 2 (Homo sapiens) (UniProt O00292); test: LEFTY2 binders on small-molecule microarrays, primary screen, biochemical, small-molecule microarray, 635 nm fluorescence scan (AID 1110); conditions: LEFTY2 binding, higher = more signal
Left-right determination factor 2 (Homo sapiens), sequence (O00292 whole entry, looked up): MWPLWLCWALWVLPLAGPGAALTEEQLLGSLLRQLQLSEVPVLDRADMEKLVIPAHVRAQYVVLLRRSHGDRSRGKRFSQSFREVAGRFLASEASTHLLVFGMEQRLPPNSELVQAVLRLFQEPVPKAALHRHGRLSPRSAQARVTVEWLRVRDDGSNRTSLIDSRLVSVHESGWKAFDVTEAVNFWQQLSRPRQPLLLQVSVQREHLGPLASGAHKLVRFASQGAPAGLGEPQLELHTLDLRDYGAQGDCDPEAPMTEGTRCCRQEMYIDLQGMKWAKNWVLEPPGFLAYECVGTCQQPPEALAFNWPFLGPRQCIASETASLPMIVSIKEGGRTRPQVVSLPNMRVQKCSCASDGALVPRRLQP

[14] = target: Calmodulin-1 (Homo sapiens) (UniProt P0DP23); test: CALM1 binders on microarrays, EGTA buffer, profiling panel, biochemical, small-molecule microarray, Cy5-labelled CALM1 (AID 1111); conditions: Cy5-CALM1 binding fluorescence, higher = more signal;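 note: labelled calmodulin applied in Tris saline Tween buffer holding calcium plus EGTA and DTT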
[15] = target: Calmodulin-1 (Homo sapiens) (UniProt P0DP23); test: calcium-bound CALM1 binders on microarrays, profiling panel, artefact control for SMM control-protein annotation, biochemical, small-molecule microarray, Cy5-labelled CALM1, plus calcium (AID 1112); conditions: Cy5-CALM1 binding fluorescence, higher = more signal;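 note: score merges spot fluorescence with signal to noise from triplicate slides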
[16] = small-molecule microarray binders of probe aWnt5a, primary screen, biochemical, biotinylated probe, 635/667 nm fluorescence (AID 1113); conditions: higher = more signal;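 note: score merges 667 nm fluorescence intensity with signal-to-noise per printed feature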
[17] = small-molecule microarray binders of probe aShh, primary screen, biochemical, biotinylated probe, 635/667 nm fluorescence (AID 1114); conditions: higher = more signal;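 note: probe is biotin-labelled aShh protein from a stem cell growth factor screen; measures binding of labelled protein to compounds printed on the slide; score merges feature fluorescence at 667 nm with signal-to-noise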
[18] = small-molecule microarray binders of probe aNog, primary screen, biochemical, biotinylated probe, 635/667 nm fluorescence (AID 1115); conditions: higher = more signal;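 note: probe is biotinylated aNog protein used at 0.15 µg/mL for 1 h at 4 C; z-score combines 667 nm fluorescence of each spot with its signal to noise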
[19] = target: Torsin-1A-interacting protein 1 (Homo sapiens) (UniProt Q5JTV8); test: LAP1 binders from COS7 cell lysate, primary screen, small-molecule microarray, 635/667 nm fluorescence (AID 1116); conditions: COS7-hLAP1 lysate binding, 635 nm fluorescence, higher = more signal
Torsin-1A-interacting protein 1 (Homo sapiens), sequence (Q5JTV8 whole entry, looked up): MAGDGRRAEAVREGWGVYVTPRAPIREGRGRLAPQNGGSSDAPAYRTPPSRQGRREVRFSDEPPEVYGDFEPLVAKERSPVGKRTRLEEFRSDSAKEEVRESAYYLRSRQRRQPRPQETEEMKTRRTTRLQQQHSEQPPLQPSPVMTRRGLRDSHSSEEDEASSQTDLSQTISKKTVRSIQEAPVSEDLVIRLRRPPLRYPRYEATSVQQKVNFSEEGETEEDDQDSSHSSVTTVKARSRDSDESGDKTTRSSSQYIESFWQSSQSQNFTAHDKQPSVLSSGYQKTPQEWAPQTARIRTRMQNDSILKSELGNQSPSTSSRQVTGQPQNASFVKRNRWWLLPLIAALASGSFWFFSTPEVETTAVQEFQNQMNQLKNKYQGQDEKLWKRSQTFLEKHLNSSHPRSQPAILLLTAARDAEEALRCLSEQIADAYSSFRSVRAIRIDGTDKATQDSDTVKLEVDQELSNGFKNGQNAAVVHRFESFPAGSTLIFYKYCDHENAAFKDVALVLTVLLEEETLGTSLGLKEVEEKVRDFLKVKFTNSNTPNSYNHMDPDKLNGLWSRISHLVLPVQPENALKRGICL

[20] = target: Alpha-bungarotoxin (Bungarus multicinctus) (UniProt P60615); test: alpha-bungarotoxin binders on microarray, profiling panel, artefact control for SMM control protein annotation, biochemical, small-molecule microarray, Alexa647 label, 635/667 nm fluorescence (AID 1117); conditions: alpha-BTX-A647 binding fluorescence, higher = more signal
Alpha-bungarotoxin (Bungarus multicinctus), sequence (P60615 whole entry, looked up): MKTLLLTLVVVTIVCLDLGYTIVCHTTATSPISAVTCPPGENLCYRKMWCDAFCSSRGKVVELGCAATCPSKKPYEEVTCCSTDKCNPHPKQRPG

COC(=O)C1=C(C)N(Cc2ccccc2)[C@]23O[C@](C(=O)OC)(C(=O)N2[C@@H]1c1ccccc1)[C@H]1C(=O)N(C)C(=O)[C@H]13
composite z-score [1]: 0.626 and 0.336
composite z-score [2]: 0.0479 and 0.177
composite z-score [3]: -0.284 and -0.474
z-score [4]: -1.03 (inactive) and -1.27 (inactive)
composite z-score [5]: 0.408 and 0.827
composite z-score [6]: 0.933 and 0.452
composite z-score [7]: 0.473 and 0.427
composite z-score [8]: 0.645 and 0.82
composite z-score [9]: 0.415 and 0.942
composite z-score [10]: -0.338 and 0.137
composite z-score [11]: 0.866 and 0.534
z-score [12]: -1.01 and 0.238
composite z-score [13]: 1.15 and 0.687
composite z-score [14]: 0.949 and -0.202
composite z-score [15]: 0.29 and -0.107
composite z-score [16]: -0.16 and -0.0165
composite z-score [17]: -0.237 and 0.165
composite z-score [18]: -0.108 and -0.0008
composite z-score [19]: 0.384 and 0.73
composite z-score [20]: 0.0312 and -0.0037

CO[C@@H]1C=CCC(=O)N2CCC[C@H]2C(=O)OC[C@H](C)C(=O)OC[C@H]1C
composite z-score [1]: 0.517
composite z-score [2]: -0.33
composite z-score [3]: -0.966
z-score [4]: -0.25 (inactive)
composite z-score [5]: 0.243
composite z-score [6]: 0.396
composite z-score [7]: 0.612
composite z-score [8]: 0.875
composite z-score [9]: 1.26
composite z-score [10]: 0.358
composite z-score [11]: 0.172
z-score [12]: 0.182
composite z-score [13]: 0.96
composite z-score [14]: -0.594
composite z-score [15]: -1.16
composite z-score [16]: -0.202
composite z-score [17]: -0.352
composite z-score [18]: -0.216
composite z-score [19]: 0.568
composite z-score [20]: -0.0037

COc1ccc(COC(=O)NN=C2C[C@@H](O)[C@@H](O)[C@@H]3[C@@H]4C(=O)N(C(C)(C)C)C(=O)[C@@H]4CC[C@H]23)cc1
composite z-score [1]: 0.871
composite z-score [2]: -0.325
composite z-score [3]: -0.25
z-score [4]: -0.544 (inactive)
composite z-score [5]: 0.589
composite z-score [6]: 0.241
composite z-score [7]: -0.0313
composite z-score [8]: 0.121
composite z-score [9]: -0.116
composite z-score [10]: -0.786
composite z-score [11]: 1.01
z-score [12]: -0.167
composite z-score [13]: 0.0311
composite z-score [14]: -0.0989
composite z-score [15]: -0.143
composite z-score [16]: -0.1
composite z-score [17]: 0.0469
composite z-score [18]: -0.242
composite z-score [19]: 0.677
composite z-score [20]: 0.7

C=CCN(CCCCC)C(=O)C1N(C(C)(C)CO)C(=O)C2C(C(=O)O)C3C=CC21O3 (stereo not given)
composite z-score [1]: -0.0662 and -1.13
composite z-score [2]: -0.706 and -0.0156
composite z-score [3]: 0.767 and 0.884
z-score [4]: 0.507 (inactive) and 0.484 (inactive)
composite z-score [5]: -1.96 and -0.741
composite z-score [6]: -1.35 and -0.534
composite z-score [7]: -1.79 and -1.92
composite z-score [8]: -1.65 and -2.06
composite z-score [9]: -1.61 and -2.14
composite z-score [10]: -3.53 and -1.16
composite z-score [11]: -2.03 and -0.698
z-score [12]: -0.954 and -0.659
composite z-score [13]: -1.51 and -1.83
composite z-score [14]: -0.569 and -0.284
composite z-score [15]: 0.515 and 1.07
composite z-score [16]: -0.297 and -0.176
composite z-score [17]: -0.0626 and -0.138
composite z-score [18]: -0.0809 and 0.274
composite z-score [19]: -1.47 and -0.47
composite z-score [20]: -1.26 and -2.68

CON(C)C(=O)c1nnc2c3ccccc3n(S(=O)(=O)c3ccc(C)cc3)c2n1
composite z-score [1]: 0.478 and 0.658
composite z-score [2]: -0.0748 and 0.249
composite z-score [3]: -0.487 and -0.75
z-score [4]: 0.317 (inactive) and 0.807 (inactive)
composite z-score [5]: 0.638 and 0.746
composite z-score [6]: 0.67 and 1.25
composite z-score [7]: 0.484 and 0.58
composite z-score [8]: 0.476 and 1.02
composite z-score [9]: 0.614 and 0.551
composite z-score [10]: 0.454 and 0.688
composite z-score [11]: 0.652 and 1.1
z-score [12]: 1.78 and 1.38
composite z-score [13]: 0.755 and 0.321
composite z-score [14]: 0.761 and -0.142
composite z-score [15]: -0.318 and -1.11
composite z-score [16]: -0.0748 and -0.006
composite z-score [17]: -0.223 and 0.0022
composite z-score [18]: -0.373 and 0.0369
composite z-score [19]: 0.637 and 0.223
composite z-score [20]: 0.787 and 0.219

C[C@@H]1CC[C@H]2C(=O)O[C@H](CN=[N+]=[N-])CN2[C@H]1c1ccc(Br)cc1
composite z-score [1]: -0.0157 and 0.121
composite z-score [2]: 0.117 and -0.31
composite z-score [3]: -0.444 and -0.466
z-score [4]: 0.254 (inactive) and -0.0654 (inactive)
composite z-score [5]: 0.152 and -0.213
composite z-score [6]: -0.267 and -0.529
composite z-score [7]: 0.0267 and 0.0063
composite z-score [8]: -0.237 and -0.547
composite z-score [9]: 0.342 and -0.127
composite z-score [10]: 0.746 and 0.78
composite z-score [11]: -0.322 and -0.172
z-score [12]: -0.0944 and 0.335
composite z-score [13]: 0.0584 and 0.213
composite z-score [14]: -0.425 and -0.201
composite z-score [15]: -0.306 and -0.544
composite z-score [16]: -0.124
composite z-score [17]: -0.174 and -0.0769
composite z-score [18]: 0.0078 and -0.196
composite z-score [19]: -0.21 and 0.116
composite z-score [20]: 0.089 and 0.397

C[C@@H]1CN2[C@@H](CC[C@@H](C)[C@@H]2c2ccc(Br)cc2)C(=O)O1
composite z-score [1]: -0.638 and -0.597
composite z-score [2]: -0.295 and -0.239
composite z-score [3]: -0.211 and -0.583
z-score [4]: -0.142 (inactive) and -1.21 (inactive)
composite z-score [5]: -0.0428 and 0.337
composite z-score [6]: -0.534 and -0.046
composite z-score [7]: 0.167 and 0.49
composite z-score [8]: -0.579 and -0.462
composite z-score [9]: 0.313 and 0.233
composite z-score [10]: 0.502 and 0.45
composite z-score [11]: -0.561 and -0.15
z-score [12]: -0.67 and 1.5
composite z-score [13]: 0.57 and 0.0106
composite z-score [14]: -0.235 and -0.676
composite z-score [15]: -0.535 and 0.1
composite z-score [16]: -0.148 and -0.206
composite z-score [17]: -0.59 and -0.428
composite z-score [18]: 0.0014 and -0.287
composite z-score [19]: -0.0307 and -0.0763
composite z-score [20]: -0.209 and 0.0857

C=CCN(Cc1ccccc1)C(=O)C1N(CCOCCO)C(=O)C2C(C(=O)O)C3C=CC21O3 (stereo not given)
composite z-score [1]: 0.824 and 1.03
composite z-score [2]: 0.0606 and -0.027
composite z-score [3]: 1 and 1.1
z-score [4]: -1.11 (inactive) and -0.281 (inactive)
composite z-score [5]: -1.09 and -0.997
composite z-score [6]: -0.419 and -0.793
composite z-score [7]: -2.36 and -1.85
composite z-score [8]: -2.65 and -2.12
composite z-score [9]: -2.78 and -2.98
composite z-score [10]: -2.4 and -2.13
composite z-score [11]: -0.445 and -0.308
z-score [12]: 0.0184 and -0.0316
composite z-score [13]: -3 and -3.39
composite z-score [14]: -0.711 and -0.795
composite z-score [15]: 0.473 and -0.0792
composite z-score [16]: -0.228 and -0.208
composite z-score [17]: -0.138 and -0.276
composite z-score [18]: 0.238 and -0.341
composite z-score [19]: 3.99 and -0.887
composite z-score [20]: -2.86 and -1.73

C=CCN(CCCCC)C(=O)C1N(CCCCCCO)C(=O)C2C(C(=O)O)C3C=CC21O3 (stereo not given)
composite z-score [1]: 1.34 and 1.33
composite z-score [2]: -0.3 and -0.257
composite z-score [3]: 0.933 and 0.677
z-score [4]: -0.372 (inactive) and 0.305 (inactive)
composite z-score [5]: -1.23 and -1.99
composite z-score [6]: -0.699 and -1.32
composite z-score [7]: -1.76 and -2.1
composite z-score [8]: -2.21 and -0.897
composite z-score [9]: -3.08 and -2.95
composite z-score [10]: -0.194 and -1.46
composite z-score [11]: -0.37 and -0.151
z-score [12]: -0.415 and -0.545
composite z-score [13]: -0.978 and -2.49
composite z-score [14]: -1.53 and -0.747
composite z-score [15]: -0.155 and 0.379
composite z-score [16]: -0.256 and -0.258
composite z-score [17]: -0.0626 and -0.156
composite z-score [18]: -0.0784 and -0.208
composite z-score [19]: 0.257 and -1.03
composite z-score [20]: -1.31 and -1.22
